Test results as given in the supplement of paper PMC12582362.
Structures can show the parent of a compound that is named as a salt. About 30 (2%) of roughly 1,500 compounds showed activity. The entries come from a sample that favours actives as a whole. Values without a mark were called inactive.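 How the source made its calls: active = robust z-score below -2; a few such results were not called.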

Each compound was assayed on optoTopBP1 Flp-In 293 T-REx (HEK293) cells (assay: light-induced TopBP1 condensate (nuclear foci) count, plate-normalised robust z-score vs non-control wells; higher = more TopBP1 condensates (negative = condensation inhibitor), active = hit call of the paper). Details: 10 µM; incubation time 2 h.

Structure (SMILES) | light-induced TopBP1 condensate (z-score)
CO[C@@]12[C@H](COC(N)=O)C3=C(C(=O)C(C)=C(N)C3=O)N1C[C@@H]1N[C@@H]12 [Mitomycin C] | -0.867
Cc1cccn2c(=O)c(-c3nnn[nH]3)cnc12 [Pemirolast potassium] | 0.448
CCCCC(CC)CNC(=N)NC(=N)NCCCCCCNC(=N)NC(=N)NCC(CC)CCCC (stereo not drawn) [Alexidine dihydrochloride] | -0.446
COC(=O)Nc1nc2cc([S+]([O-])c3ccccc3)ccc2[nH]1 (stereo not drawn) [Oxfendazol] | 0.733
C[C@H]1[C@@H](O)O[C@@H]2O[C@@]3(C)CC[C@H]4[C@H](C)CC[C@@H]1[C@@]24OO3 [Artenimol] | 0.222
O=c1oc2cc(O)ccc2s1 [Tioxolone] | 0.00597
CCN(CC)C(=O)Nc1ccc(OCC(O)CNC(C)(C)C)c(C(C)=O)c1 (stereo unspecified) [Celiprolol hydrochloride] | -0.488
Cc1nc2ccccc2n1Cc1ccc(Cl)cc1 [Chlormidazole] | -0.19
COc1cc(N)cn[n+]1-c1ccccc1 [Amezinium metilsulfate] | 0.428
N#Cc1cc(NC(=O)C(=O)O)c(Cl)c(NC(=O)C(=O)O)c1 [Lodoxamide] | 0.686
CN[C@@H]1[C@@H](O)[C@@H](O[C@@H]2[C@@H](O)[C@H](O[C@H]3OC(CN)=CC[C@H]3N)[C@@H](N)C[C@H]2N)OC[C@]1(C)O [Sisomicin sulfate] | 0.652
OC(CNCC(O)C1CCc2cc(F)ccc2O1)C1CCc2cc(F)ccc2O1 (stereo unspecified) [Nebivolol hydrochloride] | -0.227
N=C(N)NCCN1CCCCCCC1 [Guanethidine sulfate] | -0.799
CN(C)C(=N)NC(=N)N [Metformin hydrochloride] | -0.726
CC(NN)c1ccccc1 (stereo unspecified) [Mebanazine] | 0.298
Nc1ccn([C@H]2CC[C@@H](CO)O2)c(=O)n1 [Zalcitabine] | 0.161
COc1ccc(C(=O)c2ccc(C)cc2)c(O)c1 [Mexenone] | 0.105
CC[N+](C)(CC)CCOC(=O)C1c2ccccc2Oc2ccccc21 [Methantheline bromide] | 0.691
Nc1c2ccccc2nc2ccccc12 [Aminacrine] | -2.02
CCN(CC)C(=S)SSC(=S)N(CC)CC [Disulfiram] | -4.41 (active)
CCCCCCCCCCCCCCCC[N+](C)(C)CCN(Cc1ccc(OC)cc1)c1ncccn1 [Thonzonium bromide] | -2.49 (active)
O=C1c2c(O)cccc2Cc2cccc(O)c21 [Anthralin] | -0.589

Structure (SMILES) | light-induced TopBP1 condensate (z-score)
CN(C)CCOC1=Cc2ccccc2Sc2ccc(Cl)cc21 [Zotepine] | 0.612
CC(=O)N[C@@H](CC(=O)N[C@@H](CCC(=O)O)C(=O)O)C(=O)O [Spaglumic acid] | 1.44
CC1(C)S[C@@H]2[C@H](NC(=O)C(c3ccccc3)S(=O)(=O)O)C(=O)N2[C@H]1C(=O)O (stereo partly specified) [Sulbenicillin sodium salt] | 0.523
CC1=C(C)C(=O)C(C(CCCCCC(=O)O)c2ccccc2)=C(C)C1=O (stereo not drawn) [Seratrodast] | -1.1
COc1c(O[C@@H]2O[C@H](CO)[C@@H](O)[C@H](O)[C@H]2O)cc2c(c1OC)-c1ccc(SC)c(=O)cc1[C@@H](NC(C)=O)CC2 [Thiocolchicoside] | -0.423
CN(C)[C@@H]1C(O)=C(C(N)=O)C(=O)[C@@]2(O)C(O)=C3C(=O)c4c(O)cccc4[C@@](C)(O)[C@H]3C[C@@H]12 [Tetracycline hydrochloride] | 0.0489
CO/N=C(\C(=O)N[C@@H]1C(=O)N2C(C(=O)OC(C)OC(C)=O)=C(COC(N)=O)CS[C@H]12)c1ccco1 (stereo partly specified) [Cefuroxime axetil] | -0.531
COCCCOc1ccnc(C[S+]([O-])c2nc3ccccc3[nH]2)c1C (stereo unspecified) [Rabeprazole Sodium salt] | -0.658
OCCOCCN1CCN(C2=Nc3ccccc3Sc3ccccc32)CC1 [Quetiapine hemifumarate] | 0.443
COc1ccc(C2C(=O)c3ccccc3C2=O)cc1 [Anisindione] | 0.789
CC(=O)N[C@H]1[C@H]([C@H](O)[C@H](O)CO)OC(C(=O)O)=C[C@@H]1NC(=N)N [Zanamivir] | -0.513
O=C(O)c1ccccc1Nc1cc(Cl)ccc1C(=O)O [Lobenzarit disodium] | 0.707
C[C@@H](O)[C@H]1C(=O)N2C(C(=O)O)=C(S[C@@H]3CN[C@H](CNS(N)(=O)=O)C3)[C@H](C)[C@H]12 [Doripenem monohydrate] | 1.08
CC(=O)CC(c1ccccc1)c1c(O)c2ccccc2oc1=O (stereo not drawn) [Warfarin] | 0.476
CC(C)CN(C[C@@H](O)[C@H](Cc1ccccc1)NC(=O)O[C@H]1CCOC1)S(=O)(=O)c1ccc(N)cc1 [Amprenavir] | 1.18
COC(=O)Nc1nc2cc(C(=O)c3ccccc3)ccc2[nH]1 [Mebendazole] | -1.07
NC(=O)c1ncn([C@@H]2O[C@H](CO)[C@@H](O)[C@H]2O)c1O [Mizoribine] | -0.419
Cn1c(=O)c2c(ncn2CCO)n(C)c1=O [Etofylline] | 0.502
C[C@H](NCc1ccc(OCc2cccc(F)c2)cc1)C(N)=O [Safinamide] | -0.127
CC(=O)OCC(=O)[C@@]12N=C(C)O[C@@H]1C[C@H]1[C@@H]3CCC4=CC(=O)C=C[C@]4(C)[C@H]3[C@@H](O)C[C@@]12C [Deflazacort] | -0.182
CN[C@@H]1[C@@H](O[C@H]2O[C@H](CO)[C@@H](N)[C@H](O)[C@H]2O)OC2C[C@@H](N)[C@@H](O[C@H]3[C@H](O)[C@@H](O)[C@H](N)C[C@@H]3N)OC2[C@@H]1O (stereo partly specified) [Apramycin] | 0.974
CC(=O)[C@@]12O[C@](C)(c3ccccc3)O[C@@H]1C[C@H]1[C@@H]3CCC4=CC(=O)CC[C@]4(C)[C@H]3CC[C@@]12C [Algestone acetophenide] | -1.65

Structure (SMILES) | light-induced TopBP1 condensate (z-score)
CC/C=C(\C(=O)N[C@@H]1C(=O)N2C(C(=O)OCOC(=O)C(C)(C)C)=C(COC(N)=O)CS[C@H]12)c1csc(N)n1 [Cefcapene pivoxil hydrochloride] | -0.782
O=C(NCCCN1CCOCC1)c1ccc(Cl)cc1 [Eprobemide] | 0.149
CC(C(=O)O)c1cccc(Oc2ccccc2)c1 (stereo not drawn) [Fenoprofen calcium salt dihydrate] | 0.527
O=C1CN2Cc3c(ccc(Cl)c3Cl)N=C2N1 [Anagrelide] | -0.566
COc1cc(C(=O)NCc2ccc(OCCN(C)C)cc2)cc(OC)c1OC [Trimethobenzamide hydrochloride] | -0.218
C[C@H](O)[C@H](O)[C@H]1CNc2[nH]c(N)nc(=O)c2N1 [Sapropterin dihydrochloride] | 0.574
CN(C)c1cc(NC(=O)CNC(C)(C)C)c(O)c2c1C[C@H]1C[C@H]3[C@H](N(C)C)C(O)=C(C(N)=O)C(=O)[C@@]3(O)C(O)=C1C2=O [Tigecycline] | 0.904
C=C(NC(=O)C(=C)NC(=O)c1csc(C2=N[C@@H]3c4csc(n4)[C@H]4NC(=O)c5csc(n5)[C@H]([C@](C)(O)[C@@H](C)O)NC(=O)[C@H]5CSC(=N5)/C(=C/C)NC(=O)[C@H]([C@@H](C)O)NC(=O)c5csc(n5)[C@]3(CC2)NC(=O)[C@H](C)NC(=O)C(=C)NC(=O)[C@H](C)NC(=O)[C@H]([C@@H](C)CC)N[C@@H]2C=Cc3c([C@H](C)O)cc(nc3[C@H]2O)C(=O)O[C@@H]4C)n1)C(N)=O [Thiostrepton] | -3.34 (active)
COc1c(O)cc2c(c1O)[C@@H]1O[C@H](CO)[C@@H](O)[C@H](O)[C@H]1OC2=O [Bergenin] | -0.755
OCCN1CCN(CC/C=C2/c3ccccc3Sc3ccc(Cl)cc32)CC1 [Zuclopenthixol dihydrochloride] | -0.966
Nc1ccn([C@@H]2O[C@H](CO)[C@@H](O)[C@@H]2O)c(=O)n1 [Cytarabine] | -1.9
O=C(O)COc1nn(Cc2ccccc2)c2ccccc12 [Bendazac] | -0.242
CC(C)(CO)[C@@H](O)C(=O)NCCCC(=O)O [Hopantenate calcium] | 0.00401
C=C1c2c(Cl)ccc(O)c2C(=O)C2=C(O)[C@]3(O)C(=O)C(C(N)=O)=C(O)[C@@H](N(C)C)[C@@H]3[C@@H](O)[C@H]12.O=C(O)c1cc(S(=O)(=O)O)ccc1O [Meclocycline sulfosalicylate] | 0.506
CCC1(c2ccccc2)NC(=O)N(C)C1=O (stereo unspecified) [Mephenytoin] | 0.477
CNCC[C@@H](Oc1cccc2ccccc12)c1cccs1 [(R)-Duloxetine hydrochloride] | -1.75
OCC(CO)N[C@H]1C[C@](O)(CO)[C@@H](O)[C@H](O)[C@H]1O [Voglibose] | 1.28
CN[C@@H]1[C@H](O)[C@H](NC)[C@H]2O[C@@]3(O)C(=O)C[C@@H](C)O[C@H]3O[C@@H]2[C@H]1O [Spectinomycin dihydrochloride] | 0.546
CC(COc1ccccc1)NC(C)C(O)c1ccc(O)cc1 (stereo unspecified) [Isoxsuprine hydrochloride] | -0.14
CO/N=C(\C(=O)N[C@@H]1C(=O)N2C(C(=O)[O-])=C(C[n+]3ccn4ncccc43)CS[C@H]12)c1nsc(N)n1 [Cefozopran hydrochloride] | 0.96
O=C(Cn1c(=O)sc2ccc(Cl)cc21)N1CCN(CCO)CC1 [Tiaramide Hydrochloride] | 0.609
COc1cccc2c1C(=O)c1c(O)c3c(c(O)c1C2=O)C[C@@](O)(C(=O)CO)C[C@@H]3O[C@H]1C[C@H](N)[C@@H](O)[C@H](C)O1 [Epirubicin hydrochloride] | -3.05 (active)
